Experimental data reported in PubChem BioAssay.
Active and inactive are the calls of the source.

Key:
[1] = small molecules captured by biotinylated probe aFSTL3 – biochemical, small-molecule microarray, fluorescence 635/667, stem cell growth factor project, primary screen (AID 1064); conditions: higher = more signal;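 further: measures binding of the biotinylated anti-FSTL3 antibody to printed compounds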
[2] = binders from COS7 lysate, DM2A8 probe, primary screen, torsin A project, cell lysate, small-molecule microarray, fluorescence 635/667 (AID 1065); conditions: higher = more signal, COS7 lysate expressing mutant human TOR1A
[3] = small molecules captured by biotinylated probe aFGF2 – biochemical, small-molecule microarray, fluorescence 635/667, stem cell growth factor project, primary screen (AID 1067); conditions: higher = more signal;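 further: measures binding of biotinylated aFGF2 protein to printed compounds on slides; z-score merges feature fluorescence and signal-to-noise across triplicate slides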
[4] = small molecules captured by biotinylated probe aFGF10 – biochemical, small-molecule microarray, fluorescence 635/667, stem cell growth factor project, primary screen (AID 1071); conditions: higher = more signal;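 further: score merges 667 nm spot intensity and signal to noise from triplicate slides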
[5] = target: Neurogenic locus notch homolog protein 2 (Homo sapiens) (UniProt Q04721); assay: small molecules binding Notch2 protein – biochemical, small-molecule microarray, 635 nm fluorescence, stem cell growth factors, primary screen (AID 1073); conditions: higher = more signal
[6] = target: Pro-neuregulin-1, membrane-bound isoform (Homo sapiens) (UniProt Q02297); assay: small molecules binding neuregulin-1 protein – biochemical, small-molecule microarray, fluorescence 635/667, psychiatric disease protein project, primary screen (AID 1075); conditions: NRG1 binding, 635 nm fluorescence, higher = more signal;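 further: score combines 667 nm spot fluorescence with signal to noise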
[7] = tested on: Neuregulin-1 EGF-like domain; assay: small molecules binding NRG1 EGF domain – biochemical, small-molecule microarray, 635 nm fluorescence, primary screen (AID 1081); conditions: higher = more signal;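 further: binding of the protein to compounds printed on small-molecule microarray slides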
[8] = FRG1 expression reporter modulators in myotubes – cell-based, C2C12 myotubes, firefly/Renilla luciferase, luminescence, FRG1 inhibition for FSHD, primary screen (AID 1084); conditions: FRG1 promoter luciferase, higher = more signal, called active from +8 up or from −8 down
[9] = small molecules captured by biotinylated probe aFST – biochemical, small-molecule microarray, fluorescence 635/667, stem cell growth factor project, primary screen (AID 1086); conditions: higher = more signal;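 further: score merges 667 nm fluorescence with signal-to-noise of each printed compound spot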
[10] = binders of probe aHhip on microarray, primary screen, stem cell growth factor project, biochemical, small-molecule microarray, fluorescence 635/667 (AID 1087); conditions: higher = more signal;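 further: score merges spot fluorescence at 667nm with spot signal to noise ratio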
[11] = tested on: PRMT1 (protein arginine N-methyltransferase 1); assay: small molecules binding arginine methyltransferase PRMT1 – biochemical, small-molecule microarray, 635 nm fluorescence, primary screen (AID 1088); conditions: higher = more signal;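 further: binding of Prmt1 protein to compounds spotted on small-molecule microarray slides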
[12] = growth effects on S. cerevisiae YJM789 – YJM789 clinical isolate, OD600, 24 h, basal, primary screen (AID 1089); conditions: higher = more signal, called active from +8 up or from −8 down;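 further: growth of clinical yeast isolate S. cerevisiae YJM 789 seeded 1000 cells per well; test concentration not given here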
[13] = S. pombe growth modifiers, basal conditions – strain 972, OD600, 24 h, no modulator, primary screen (AID 1090);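 further: basal condition with compound alone and no growth modifier present; test concentration not given here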; conditions: S. pombe 972 growth, higher = more signal, called active from +8 up or from −8 down
[14] = budding yeast growth modifiers under rapamycin – strain BY4716, OD600, 96 h, primary screen (AID 1091); further: test concentration not given here; conditions: S. cerevisiae BY4716 + rapamycin, higher = more signal, called active from +8 up or from −8 down
[15] = target: Torsin-1A-interacting protein 2 (Homo sapiens) (UniProt Q8NFQ8); assay: small molecules binding lysate-expressed LULL1 – cell lysate, human LULL1 lysate, 635/667 nm fluorescence, primary screen (AID 1092); conditions: small-molecule microarray, hLULL1 lysate binding, 635 nm fluorescence; higher = more signal;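 further: probe is lysate of COS7 cells overexpressing human LULL1; score merges per-feature 667 nm fluorescence with signal-to-noise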
[16] = optical density change of DRC41 E. coli – strain DRC41, OD650, 24 h, E. coli filamentation project, primary screen (AID 1093);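 further: MC1000 strain lacking acrAB efflux and sulA so SOS filamentation is blocked; test concentration not given here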; conditions: E. coli DRC41 growth, higher = more signal, called active from +8 up or from −8 down
[17] = probe aLefty2 binding to arrayed compounds – biochemical, biotinylated probe, 635/667 nm fluorescence, primary screen (AID 1094); conditions: small-molecule microarray, higher = more signal;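 further: score merges spot fluorescence near 667 nm with spot signal-to-noise ratio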
[18] = tested on: Noggin (protein binding on small-molecule microarray); assay: small molecules binding Noggin protein – biochemical, 635/667 nm fluorescence, primary screen (AID 1095); conditions: 635 nm fluorescence, higher = more signal;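 further: score merges 667 nm feature fluorescence with signal to noise over triplicate slides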
[19] = target: Neurogenic locus notch homolog protein 3 (Homo sapiens) (UniProt Q9UM47); assay: small molecules binding NOTCH3 protein – biochemical, 635/667 nm fluorescence, primary screen (AID 1096); conditions: small-molecule microarray, 635 nm fluorescence, higher = more signal
[20] = probe aEGFR binding to arrayed compounds – biochemical, biotinylated probe, 635/667 nm fluorescence, primary screen (AID 1097); conditions: small-molecule microarray, higher = more signal;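 further: probe is a biotinylated anti-EGFR antibody binding compounds printed on slides; score combines fluorescence near 667 nm and signal to noise of each spot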

Chain of Neurogenic locus notch homolog protein 3 (Homo sapiens) (Q9UM47 whole entry, looked up): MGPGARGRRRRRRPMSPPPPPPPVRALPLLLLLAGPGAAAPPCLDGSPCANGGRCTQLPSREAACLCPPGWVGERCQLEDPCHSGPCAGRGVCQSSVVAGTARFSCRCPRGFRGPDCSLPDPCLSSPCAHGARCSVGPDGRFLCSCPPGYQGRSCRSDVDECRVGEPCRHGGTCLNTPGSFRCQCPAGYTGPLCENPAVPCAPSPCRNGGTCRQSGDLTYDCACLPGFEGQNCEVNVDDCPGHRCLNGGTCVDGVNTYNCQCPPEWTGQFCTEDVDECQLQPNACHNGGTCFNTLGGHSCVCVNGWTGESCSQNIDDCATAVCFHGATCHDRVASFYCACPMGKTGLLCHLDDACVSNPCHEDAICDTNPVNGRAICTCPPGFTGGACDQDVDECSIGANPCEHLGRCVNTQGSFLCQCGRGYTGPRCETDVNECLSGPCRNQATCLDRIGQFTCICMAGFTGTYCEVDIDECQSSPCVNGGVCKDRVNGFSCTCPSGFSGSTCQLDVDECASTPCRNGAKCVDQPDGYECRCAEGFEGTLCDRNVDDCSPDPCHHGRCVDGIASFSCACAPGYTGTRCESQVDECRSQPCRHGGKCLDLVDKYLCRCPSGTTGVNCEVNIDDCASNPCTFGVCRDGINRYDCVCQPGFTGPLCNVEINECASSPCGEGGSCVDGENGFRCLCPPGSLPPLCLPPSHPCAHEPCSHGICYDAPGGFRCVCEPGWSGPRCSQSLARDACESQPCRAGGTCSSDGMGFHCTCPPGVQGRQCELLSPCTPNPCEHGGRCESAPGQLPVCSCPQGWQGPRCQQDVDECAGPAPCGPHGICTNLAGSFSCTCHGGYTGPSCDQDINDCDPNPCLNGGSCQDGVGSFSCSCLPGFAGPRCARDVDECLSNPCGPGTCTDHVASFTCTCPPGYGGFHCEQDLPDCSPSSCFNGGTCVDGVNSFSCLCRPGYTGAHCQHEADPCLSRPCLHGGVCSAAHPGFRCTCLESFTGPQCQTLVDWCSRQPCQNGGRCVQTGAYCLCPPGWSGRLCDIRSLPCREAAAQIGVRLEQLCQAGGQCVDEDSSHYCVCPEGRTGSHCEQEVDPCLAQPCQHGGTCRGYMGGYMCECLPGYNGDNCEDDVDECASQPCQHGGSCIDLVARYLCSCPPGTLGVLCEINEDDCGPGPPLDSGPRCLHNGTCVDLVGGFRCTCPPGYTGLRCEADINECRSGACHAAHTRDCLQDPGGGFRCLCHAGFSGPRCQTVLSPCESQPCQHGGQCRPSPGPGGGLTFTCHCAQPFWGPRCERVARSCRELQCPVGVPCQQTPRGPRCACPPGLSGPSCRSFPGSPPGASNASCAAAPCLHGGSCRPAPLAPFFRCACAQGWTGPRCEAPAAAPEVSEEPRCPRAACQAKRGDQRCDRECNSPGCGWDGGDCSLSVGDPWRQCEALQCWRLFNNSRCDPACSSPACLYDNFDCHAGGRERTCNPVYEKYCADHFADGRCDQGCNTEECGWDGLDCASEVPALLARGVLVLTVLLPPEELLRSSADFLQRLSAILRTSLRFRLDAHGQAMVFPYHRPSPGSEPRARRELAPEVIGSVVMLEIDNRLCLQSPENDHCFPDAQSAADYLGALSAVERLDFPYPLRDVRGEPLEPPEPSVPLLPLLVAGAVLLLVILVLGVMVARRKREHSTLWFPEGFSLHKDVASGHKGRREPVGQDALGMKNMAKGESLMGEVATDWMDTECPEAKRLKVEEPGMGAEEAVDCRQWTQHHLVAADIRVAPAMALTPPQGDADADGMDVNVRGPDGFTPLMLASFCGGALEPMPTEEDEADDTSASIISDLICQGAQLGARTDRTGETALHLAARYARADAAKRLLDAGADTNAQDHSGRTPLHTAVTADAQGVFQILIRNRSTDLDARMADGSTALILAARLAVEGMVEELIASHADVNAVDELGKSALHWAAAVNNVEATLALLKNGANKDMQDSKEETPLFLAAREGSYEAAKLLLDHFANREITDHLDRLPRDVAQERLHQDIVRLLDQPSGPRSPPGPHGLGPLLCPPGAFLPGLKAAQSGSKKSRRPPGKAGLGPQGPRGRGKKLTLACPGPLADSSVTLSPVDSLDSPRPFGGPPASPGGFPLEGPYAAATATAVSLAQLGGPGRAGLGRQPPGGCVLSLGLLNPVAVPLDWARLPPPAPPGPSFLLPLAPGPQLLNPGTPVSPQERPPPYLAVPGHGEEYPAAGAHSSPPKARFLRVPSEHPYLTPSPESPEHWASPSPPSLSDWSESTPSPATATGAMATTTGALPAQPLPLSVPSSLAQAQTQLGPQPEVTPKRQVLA
Chain of Neurogenic locus notch homolog protein 2 (Homo sapiens) (Q04721 whole entry, looked up, canonical isoform): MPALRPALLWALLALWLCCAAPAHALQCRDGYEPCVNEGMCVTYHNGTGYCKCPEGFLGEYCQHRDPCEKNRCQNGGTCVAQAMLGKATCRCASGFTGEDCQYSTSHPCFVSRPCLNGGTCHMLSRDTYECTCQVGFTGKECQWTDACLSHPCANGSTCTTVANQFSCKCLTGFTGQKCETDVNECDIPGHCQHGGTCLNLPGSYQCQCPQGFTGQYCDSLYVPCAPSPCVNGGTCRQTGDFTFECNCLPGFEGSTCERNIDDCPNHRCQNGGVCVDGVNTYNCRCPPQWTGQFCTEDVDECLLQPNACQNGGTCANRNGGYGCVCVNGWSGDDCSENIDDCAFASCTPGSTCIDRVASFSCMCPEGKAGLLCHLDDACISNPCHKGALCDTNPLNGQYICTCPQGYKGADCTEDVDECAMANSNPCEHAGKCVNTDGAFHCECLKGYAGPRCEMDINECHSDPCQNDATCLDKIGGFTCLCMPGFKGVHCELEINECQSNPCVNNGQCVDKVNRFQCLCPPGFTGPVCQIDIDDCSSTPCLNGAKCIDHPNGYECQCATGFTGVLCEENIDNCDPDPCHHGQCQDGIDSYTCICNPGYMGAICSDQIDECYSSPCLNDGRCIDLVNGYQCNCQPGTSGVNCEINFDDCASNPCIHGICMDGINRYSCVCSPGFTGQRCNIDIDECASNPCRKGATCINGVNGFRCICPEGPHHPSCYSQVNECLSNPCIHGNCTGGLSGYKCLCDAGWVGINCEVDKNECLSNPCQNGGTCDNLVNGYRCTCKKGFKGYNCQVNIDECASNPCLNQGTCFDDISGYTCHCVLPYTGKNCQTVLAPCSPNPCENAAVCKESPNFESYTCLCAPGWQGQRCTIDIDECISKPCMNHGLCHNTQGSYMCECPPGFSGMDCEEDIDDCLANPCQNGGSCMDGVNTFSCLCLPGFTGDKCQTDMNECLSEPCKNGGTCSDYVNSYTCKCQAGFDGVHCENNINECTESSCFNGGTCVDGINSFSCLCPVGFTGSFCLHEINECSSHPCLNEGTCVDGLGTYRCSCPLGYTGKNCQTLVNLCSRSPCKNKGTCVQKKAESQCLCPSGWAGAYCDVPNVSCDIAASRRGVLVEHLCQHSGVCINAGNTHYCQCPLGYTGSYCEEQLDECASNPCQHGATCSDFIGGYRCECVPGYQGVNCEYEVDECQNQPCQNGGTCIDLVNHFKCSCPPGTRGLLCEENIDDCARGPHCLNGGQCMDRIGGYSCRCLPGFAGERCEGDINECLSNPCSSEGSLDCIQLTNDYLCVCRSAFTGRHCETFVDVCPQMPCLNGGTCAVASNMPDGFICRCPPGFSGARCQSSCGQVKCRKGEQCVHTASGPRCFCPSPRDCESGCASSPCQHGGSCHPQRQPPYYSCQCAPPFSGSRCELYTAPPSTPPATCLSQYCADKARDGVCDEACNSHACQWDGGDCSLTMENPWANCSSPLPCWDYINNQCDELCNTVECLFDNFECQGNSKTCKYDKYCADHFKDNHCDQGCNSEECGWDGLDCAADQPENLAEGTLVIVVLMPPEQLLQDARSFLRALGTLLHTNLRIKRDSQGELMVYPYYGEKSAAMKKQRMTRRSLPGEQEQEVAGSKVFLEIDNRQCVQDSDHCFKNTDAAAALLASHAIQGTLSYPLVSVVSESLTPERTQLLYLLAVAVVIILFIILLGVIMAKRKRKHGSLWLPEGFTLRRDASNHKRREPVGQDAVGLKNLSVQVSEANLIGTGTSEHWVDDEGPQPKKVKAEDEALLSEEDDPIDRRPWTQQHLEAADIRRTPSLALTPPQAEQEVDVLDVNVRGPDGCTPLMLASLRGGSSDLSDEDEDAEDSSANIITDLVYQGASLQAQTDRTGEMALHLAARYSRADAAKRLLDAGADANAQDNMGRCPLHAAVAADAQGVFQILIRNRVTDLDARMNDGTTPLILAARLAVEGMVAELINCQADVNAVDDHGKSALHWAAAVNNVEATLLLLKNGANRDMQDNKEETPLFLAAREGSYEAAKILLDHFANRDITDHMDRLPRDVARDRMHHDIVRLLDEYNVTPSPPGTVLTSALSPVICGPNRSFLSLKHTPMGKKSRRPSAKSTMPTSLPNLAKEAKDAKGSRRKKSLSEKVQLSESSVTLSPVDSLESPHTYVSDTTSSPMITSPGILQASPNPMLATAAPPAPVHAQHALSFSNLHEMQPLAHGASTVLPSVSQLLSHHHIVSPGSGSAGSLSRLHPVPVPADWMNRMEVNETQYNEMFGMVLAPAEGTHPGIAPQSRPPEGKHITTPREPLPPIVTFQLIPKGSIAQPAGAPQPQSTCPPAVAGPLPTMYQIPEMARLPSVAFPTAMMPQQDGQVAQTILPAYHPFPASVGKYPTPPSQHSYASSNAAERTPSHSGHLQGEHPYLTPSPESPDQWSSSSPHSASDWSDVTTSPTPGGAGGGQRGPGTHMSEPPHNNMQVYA

Structure (SMILES)	composite z-score [1]	composite z-score [2]	composite z-score [3]	composite z-score [4]	composite z-score [5]	composite z-score [6]	composite z-score [7]	z-score [8]	composite z-score [9]	composite z-score [10]	composite z-score [11]	z-score [12]	z-score [13]	z-score [14]	composite z-score [15]	z-score [16]	composite z-score [17]	composite z-score [18]	composite z-score [19]	composite z-score [20]
CCOC(=O)C1=CC[C@@H](c2ccccc2)N(S(=O)(=O)c2ccc(C)cc2)[C@H]1C=C(C)C	-0.259	0.644	0.119	0.831	1.46	0.944	0.957	-2.39 (inactive)	1.58	-0.199	1.54	0.465 (inactive)	2.76 (inactive)	4 (inactive)	3.22	0.322 (inactive)	0.0704	0.793	1.06	0.101
CC(C)(C)OC(=O)CC[C@@]1(C(=O)N2CCCCC2)N=C(c2ccc(OCCCO)cc2)O[C@@H]1c1ccccc1CN=[N+]=[N-]	0.165	0.159	0.103	0.355	1.65	1.98	1.22	-1.98 (inactive)	1.63	0.0854	1.54	-0.492 (inactive)	-0.689 (inactive)	-0.0683 (inactive)	3.66	0.308 (inactive)	0.208	0.39	1.05	0.0026
NC(=O)NCC#Cc1ccc2c(c1)[C@]1(C(=O)N2)[C@H](c2ccc(O)cc2)N2[C@H](c3ccccc3)[C@H](c3ccccc3)OC(=O)[C@H]2[C@@H]1C(=O)NC[C@H](O)c1ccccc1	1.38	-1.23	-0.132	-1.17	-1.17	0.831	-0.18	-0.0208 (inactive)	-0.268	0.172	-0.0161	-0.195 (inactive)	0.207 (inactive)	-0.0001 (inactive)	-0.383	0.821 (inactive)	-0.0435	-2.14	-0.91	-0.276
CN(C)CCCCNC(=O)[C@H]1C[C@H]2C(=O)N[C@@H](CCCC[N+](C)(C)C)C(=O)N2[C@H]1c1cccc(OCCO)c1	-0.235	1.09	-0.116	-0.0012	-0.606	0.417	1.26	2.9 (inactive)	-0.268	-0.0994	1.53	-0.359 (inactive)	0.276 (inactive)	-0.702 (inactive)	2.05	0.305 (inactive)	-0.204	1.35	0.907	-0.0733
COCCOC(=O)N1C(=O)[C@@]2(c3cc(C#CC4(O)CCCCCC4)ccc31)[C@H](C(=O)N1CCN(c3ncccn3)CC1)[C@H]1C(=O)O[C@H](c3ccccc3)[C@H](c3ccccc3)N1[C@@H]2c1ccc(O)cc1	-0.238	0.413	0.0228	0.806	0.372	0.438	1.22	-0.617 (inactive)	-0.123	-0.0618	1.47	1.79 (inactive)	-0.885 (inactive)	2.83 (inactive)	2.54	1.31 (inactive)	-0.172	0.287	0.546	-0.158
COc1ccc(C(=O)Nc2ccc(CN3C(=O)[C@@]4(O[C@@H](CC(=O)N5Cc6ccccc6C[C@H]5CO)[C@H]([Si](C)(C)c5ccc(OC)cc5)[C@H]4C)c4ccccc43)cc2)cc1	-0.313	0.17	0.0275	0.158	-0.0395	0.822	1.1	-4.29 (inactive)	0.185	-0.173	1.51	-1.8 (inactive)	0.821 (inactive)	1.87 (inactive)	1.92	0.265 (inactive)	-0.215	1.61	1.13	-0.0961
COC(=O)C(CC#Cc1ccc2c(c1)[C@]1(C(=O)N2)[C@H](c2ccc(O)cc2)N2[C@H](c3ccccc3)[C@H](c3ccccc3)OC(=O)[C@H]2[C@@H]1C(N)=O)C(=O)OC	0.659	-0.392	-0.168	-1.89	-1.06	-0.605	-0.777	-0.719 (inactive)	-0.611	-0.245	-1.37	-0.731 (inactive)	-0.55 (inactive)	-0.438 (inactive)	-0.759	2.23 (inactive)	-0.189	-2.58	-1.06	0.162
O=C1OCC=C[C@H]2OC34C=CCN(CCN5CCOCC5)C(=O)[C@H]3N(CCCCCO)C(=O)[C@@H]4[C@@H]12 (stereo not given in full)	-0.099	0.298	-0.128	-0.191	0.0385	-0.0529	1.43	0.401 (inactive)	-0.452	-0.236	-0.0623	-1 (inactive)	-0.586 (inactive)	-0.406 (inactive)	2.22	-0.0128 (inactive)	-0.0282	0.0316	-0.255	-0.0831
CCCC=C(CCC)[C@@H](NS(=O)(=O)c1cccc2cccnc12)c1ccc(C(=O)OC)cc1	3.16	1.19	0.84	1.65	1.59	0.136	0.83	1.76 (inactive)	3.43	0.754	0.763	0.797 (inactive)	-0.271 (inactive)	0.823 (inactive)	0.472	-0.376 (inactive)	0.679	2.03	0.542	1.35
CO[C@H]1O[C@H](CO)[C@@H](OC(=O)Nc2ccc(C(F)(F)F)cc2)[C@H](OC(=O)Nc2ccccc2)[C@H]1OC(=O)Nc1ccccc1	0.113	0.745	0.233	1.15	1.58	1.72	1.3	2.74 (inactive)	1.07	-0.105	1.53	0.719 (inactive)	-0.304 (inactive)	5.51 (inactive)	3.14	-0.994 (inactive)	0.158	0.896	1.04	0.172
CC(C)N1CC=CC23O[C@@H]4C=CCOC(=O)[C@@H]4[C@H]2C(=O)N(CCCCCCO)[C@@H]3C1=O (stereo not given in full)	-0.895	-0.775	-0.237	1.07	-0.697	-0.126	1.47	0.213 (inactive)	-0.588	-0.949	0.0483	-0.976 (inactive)	-0.174 (inactive)	-1.41 (inactive)	3.29	0.76 (inactive)	-0.315	-0.627	-0.478	-0.2
CC(C)c1ccc(NN2C(C(O)c3ccccn3)C=CC3C(=O)N(c4ccccc4)C(=O)C32)cc1 (stereo not given)	-0.311	0.205	0.235	1.17	1.64	1.64	1.42	3.43 (inactive)	1.49	0.347	1.5	0.485 (inactive)	-0.951 (inactive)	-0.252 (inactive)	3.7	-0.405 (inactive)	0.0038	1.7	1.05	0.154
CC(C)CCC[C@@H](C)[C@H]1CC[C@@]2(C)C3=C(CC[C@]12C)[C@@]1(C)CC[C@H](OC(=O)c2ccc(N)cc2)C(C)(C)C1CC3 (stereo not given in full)	-0.219	0.481	-0.145	0.448	0.558	-0.0202	0.649	-1.35 (inactive)	0.0576	-0.406	0.68	-1.77 (inactive)	-1 (inactive)	-0.246 (inactive)	-0.0362	2.78 (inactive)	-0.19	0.434	0.614	-0.0238
CN1C(=O)C2C=CC(C(O)COCc3ccccc3)N(Nc3ccccc3)C2C1=O (stereo not given)	-0.121	0.165	0.308	0.389	1.33	0.374	1	0.146 (inactive)	0.486	-0.166	0.691	0.12 (inactive)	1.15 (inactive)	-0.116 (inactive)	3.54	-0.309 (inactive)	0.147	0.28	0.896	-0.0232
COCCCNC(=O)[C@]1(Cc2ccccc2)N=C(c2ccc(OCCCO)cc2)O[C@@H]1c1ccccc1N=[N+]=[N-]	0.29	1.54	0.12	0.632	1.02	0.725	1.2	-0.309 (inactive)	1.47	-0.0994	1.56	-0.499 (inactive)	-0.357 (inactive)	1.37 (inactive)	3.16	0.49 (inactive)	-0.02	1.67	1.15	-0.0238
CN(C)C(=O)[C@@]1(Cc2ccccc2N=[N+]=[N-])N=C(c2ccc(OCCCO)cc2)O[C@H]1c1ccccc1N=[N+]=[N-]	0.982	1.2	0.125	0.765	1.51	1.46	0.73	-0.325 (inactive)	1.53	0.28	1.56	0.506 (inactive)	-2.68 (inactive)	3.01 (inactive)	2.87	0.239 (inactive)	0.505	0.126	1.06	0.387
CCC[C@@H]1C[C@@]1(CCC)[C@@H](NC(=O)c1cccs1)c1ccc(Cl)cc1	1.38	-0.553	-0.0861	-0.092	-1.6	0.161	-0.405	-2.04 (inactive)	-0.711	-0.254	0.0333	-0.5 (inactive)	-3.76 (inactive)	-0.454 (inactive)	1.4	0.102 (inactive)	0.0395	-1.87	-0.118	-0.435
C#CCNS(=O)(=O)N(C)C	-0.49	0.0943	-0.0291	0.276	0.707	0.174	0.774	-0.533 (inactive)	-0.136	0.208	0.392	1.24 (inactive)	0.783 (inactive)	0.689 (inactive)	0.43	0.663 (inactive)	-0.139	0.4	0.579	-0.054
C=C(C(=O)CC[C@H](OC(=O)c1cccnc1)c1ccc(OCCO)cc1)C(C)C	-0.241	1.43	0.0612	0.404	0.539	0.19	1.2	1.14 (inactive)	0.995	0.0881	1.55	0.366 (inactive)	-1.54 (inactive)	0.905 (inactive)	1.76	-0.388 (inactive)	-0.0961	0.986	0.717	-0.0362
COc1ccccc1CN1C(=O)c2ccccc2[C@@]2(Cc3ccccc3N(C3CC3)C2=O)[C@@H]1c1ccc(CO)cc1	-0.262	-0.804	-0.107	0.0106	-0.461	0.937	-0.0422	-0.223 (inactive)	0.0845	-0.164	0.0943	-0.245 (inactive)	-0.384 (inactive)	-2.24 (inactive)	0.861	-0.134 (inactive)	-0.0699	-0.2	-0.473	-0.181
